Experimental data as given in PubChem BioAssay (NCI).
Compounds without any hit were thinned out: in the full panel of roughly 79,000, 15% have a hit. Rule as the data show it: active = growth inhibition above about 70%; inactive = the rest.

Key:
[1] = NCI Yeast Anticancer Drug Screen. Data for the rad50 strain (AID 155);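 also: 0% = growth of vehicle-only cultures of the same strain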; conditions: S. cerevisiae rad50 strain growth inhibition; at 50.0 µM; hits give high values
In short: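 Genetically altered yeast (DNA repair pathway); compound treatment; growth inhibition vs vehicle ctrl.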

[2] = NCI Yeast Anticancer Drug Screen. Data for the mec2-1 strain (AID 157); conditions: S. cerevisiae mec2-1 strain, at 50.0 µM, hits give high values
In short: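 Using mec2-1 yeast: add compound, measure growth, express inhibition versus vehicle-treated cultures.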

[3] = NCI Yeast Anticancer Drug Screen. Data for the sgs1 mgt1 strain (AID 161);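 also: 0% = growth of cultures given vehicle only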; conditions: S. cerevisiae sgs1 mgt1 strain, at 50.0 µM, hits give high values
In short: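 Compounds are added to genetically altered yeast, and growth is compared with cultures given vehicle alone to give percent inhibition.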

[4] = NCI Yeast Anticancer Drug Screen. Data for the cln2 rad14 strain (AID 165);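 also: 0% = growth equal to vehicle treated cultures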; conditions: S. cerevisiae cln2 rad14 strain, at 50.0 µM, hits give high values
In short: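 Yeast strain cln2 rad14, bearing defects in cell cycle control and DNA repair, serves as the test system; values reflect growth inhibition compared with vehicle.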

[5] = NCI Yeast Anticancer Drug Screen. Data for the bub3 strain (AID 167); conditions: S. cerevisiae bub3 mutant strain, at 50.0 µM, hits give high values
In short: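 Yeast carrying a defined mutation is treated with each compound, and growth is compared with that of vehicle-exposed cells to give inhibition.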

[6] = NCI Yeast Anticancer Drug Screen. Data for the mlh1 rad18 strain (AID 175); conditions: S. cerevisiae mlh1 rad18 strain growth inhibition; at 50.0 µM; hits give high values
In short: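 Steps: expose repair-defective yeast to compound; measure growth; express inhibition against vehicle-treated controls.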

Measured: growth inhibition

Cc1ccc(NC2=CC(=O)C(=O)c3ccccc32)cc1C
inactive: [1] 35% | [2] 13.1% | [3] 19.4% | [4] 11.4% | [5] 34% | [6] 26.5%

Cc1nc(-n2nc(-c3ccccc3)cc2-c2ccccc2)sc1C(=O)/C=C/c1ccc(Cl)c(Cl)c1
inactive: [1] 53.2% | [2] 4.55% | [3] 6.8% | [4] 21.1% | [5] 22.4% | [6] 12.8%

COc1cccc(N=Nc2c(-c3ccccc3)nn(C(=S)S)c2C)c1
inactive: [1] -2.6% | [2] 0.6% | [3] 17.6% | [4] -192% | [5] 19.3% | [6] 20.6%

NC(=O)NNC/C(Cl)=C(\Cl)C(=O)O
inactive: [1] -1.65% | [2] -19.4% | [3] 8.7% | [4] 16.9% | [5] 5.5% | [6] 2.85%

CC(C)CCc1c(Cl)nc(Cl)nc1Cl
inactive: [1] 32.2% | [2] 38.6% | [3] 33.6% | [4] 10.1% | [5] 43.9% | [6] 16.9%

CC(=O)CC(=O)Nc1ccc(-c2ccccc2)cc1
inactive: [1] 19.7% | [2] 3.95% | [3] 18.1% | [4] -16.2% | [5] -6.9% | [6] -0.35%

CC(=O)N(C)c1ccc(O)cc1
inactive: [1] 14.6% | [2] -16.1% | [3] -16.1% | [4] -18.6% | [5] -8.9% | [6] 9.2%

OC(c1cc(-c2ccccc2)nc2c1ccc1ccccc12)C1CCCCN1 (configuration not stated)
inactive: [1] 32.5% | [2] 16.7% | [3] -17.1% | [4] 14% | [5] 11.6% | [6] 26.4%

CCN(CC)CCN1c2ccccc2Sc2ccc3ccccc3c21
inactive: [1] 37.5% | [2] 0.8% | [3] 2.7% | [4] 3.4% | [5] 38.5% | [6] 58.5%

NCCCC(=O)NCCCCCCCCCCNC(=O)CCCN
inactive: [1] 29.3% | [2] 18% | [3] 19% | [4] 15.6% | [5] -4.45% | [6] 24.4%

O=c1[nH]c2ccc(Br)cc2cc1Br
inactive: [1] 21.9% | [2] -9% | [3] 0.3% | [4] 6.65% | [5] 2.45% | [6] 20.8%

O=C1c2cccc3cccc(c23)C(=O)N1C(Cc1ccccc1)c1ccccc1 (configuration not stated)
inactive: [1] -15.5% | [2] -49.4% | [3] -15.1% | [4] -4.2% | [5] -37.8% | [6] -31.1%

CC/C(CC(C)CC)=N\O (configuration not stated)
inactive: [1] -17.4% | [2] -18.2% | [3] -23.4% | [4] 12.5% | [5] -4.55% | [6] -5.75%

C/C(=N/OCCC(=O)O)C1CC1
inactive: [1] -2.85% | [2] -1.65% | [3] -1.35% | [4] 11.8% | [5] 7.9% | [6] -17.6%

ON1c2ccc3ccccc3c2C=CC1(c1ccccc1)c1ccccc1
inactive: [1] -12.7% | [2] -2.75% | [3] -12.6% | [4] 23.2% | [5] 16.5% | [6] 10.9%

CCN(CC)CCn1c(=O)c2c(ncn2C)n(C)c1=O
inactive: [1] -5.55% | [2] -22.7% | [3] 12.6% | [4] -36.3% | [5] 11.8% | [6] -15.6%

CC(NC(=O)c1ccc(C(C[N+](=O)[O-])SCCC(=O)O)cc1)C(=O)O (configuration not stated)
inactive: [1] 18.9% | [2] 7.2% | [3] 26.2% | [4] 5.55% | [5] -15.9% | [6] 1.2%

NC(N)=NC(N)=Nc1ccc(-c2ccc(N=C(N)N=C(N)N)cc2)cc1
inactive: [1] 0.85% | [2] -0.3% | [3] -0.7% | [4] 6.15% | [5] 7.9% | [6] 13.6%

CCOC(=O)c1cnc(N)nc1N
inactive: [1] 6.35% | [2] -16.1% | [3] -6.3% | [4] -88.3% | [5] -8.3% | [6] 24.1%

CCOC(=O)/C(=C/c1ccc(N(CCC#N)CCC#N)cc1C)NC(=O)/C=C/c1ccccc1
inactive: [1] -2.25% | [2] -5.85% | [3] -16.2% | [4] -20.6% | [5] -25.4% | [6] -9.65%

COC(=O)CCC(NC(=S)N/N=C(\C)c1cccs1)C(=O)OC (configuration not stated)
inactive: [1] 14.1% | [2] -10.3% | [3] 17.3% | [4] 0.45% | [5] 7.4% | [6] -0.25%

Nc1[nH]c(=O)nc2c1ncn2C1OC(CO)C(O)C1O (configuration not stated)
inactive: [1] -10.3% | [2] -27.6% | [3] -12.3% | [4] -3.65% | [5] -4.25% | [6] -10.2%

O=C(/C=C/c1cccs1)c1ccc(Cl)cc1
inactive: [1] -26.6% | [2] -41.3% | [3] -9.45% | [4] -2.8% | [5] 2.2% | [6] -4.35%

Cc1cc(=O)oc2cc(OCCCOc3ccc4c(C)cc(=O)oc4c3)ccc12
inactive: [1] 19.1% | [2] 5.45% | [3] -2.1% | [4] -4.1% | [5] -5.2% | [6] 13.3%

COC(=O)C(/C(=N/NC(N)=O)C(=O)Nc1c(C)cccc1C(C)(C)C)c1nc2ccc(Cl)cc2[nH]c1=O (configuration not stated)
inactive: [1] -3.9% | [2] -15.7% | [3] -7.4% | [4] 3.3% | [5] -11.2% | [6] 0.1%

Nc1nnc2nc(CC(=O)c3cccc([N+](=O)[O-])c3)c(CC(=O)c3cccc([N+](=O)[O-])c3)nn12
inactive: [1] 4.5% | [2] 4.2% | [3] 9.35% | [4] 18.2% | [5] 18.6% | [6] 14.8%

CC(C)(C)c1cc(Nc2c([N+](=O)[O-])cc([N+](=O)[O-])cc2[N+](=O)[O-])cc(C(C)(C)C)c1O
inactive: [1] -17.7% | [2] 10.4% | [3] 2.65% | [4] 20.4% | [5] -5.4% | [6] 0.45%

CC1COC(C(C)C)(C(C)C)O1 (configuration not stated)
inactive: [1] -8.6% | [2] -30.1% | [3] -4.2% | [4] -10% | [5] -2.7% | [6] 22.4%

NS(=O)(=O)c1ccc(C(=O)O)s1
inactive: [1] -12.1% | [2] -11.2% | [3] -10.3% | [4] -11% | [5] 11.6% | [6] -18.1%

CC1=Cc2cc3[n-]c(cc4nc(cc5[n-]c(cc1n2)c(C)c5CCC(=O)O)C(CCC(=O)O)=C4C)cc3C.[Cu+2]
inactive: [1] 0.9% | [2] -0.9% | [3] 10.3% | [4] -49.5% | [5] 15.2% | [6] -0.5%

CCN(CC)C(=S)SCCC(N)=O
inactive: [1] -12.4% | [2] -13.8% | [3] -2.8% | [4] 9.15% | [5] -1.25% | [6] -0.65%

CC(C)(C)C(=O)C(C#N)C(=O)C(C)(C)C
inactive: [1] 8.75% | [2] -19.9% | [3] -7.45% | [4] 16.1% | [5] -19.9% | [6] -14.2%

O=C1c2cccc3cc([N+](=O)[O-])cc(c23)C(=O)N1Cc1ccco1
inactive: [1] 24.6% | [2] 8.85% | [3] 32.2% | [4] 16.8% | [5] 7.65% | [6] 0.95%

O=S1CCCO1 (configuration not stated)
inactive: [1] -7.55% | [2] -8.6% | [3] -13.8% | [4] -41.2% | [5] 11% | [6] 0.3%

CCCCN1C(=O)c2ccccc2C1=O
inactive: [1] 5.55% | [2] -10.7% | [3] 27.2% | [4] 7.9% | [5] 9.45% | [6] 13.4%

CCCCS/C=C\C(=O)OCC
inactive: [1] 18.9% | [2] -22.8% | [3] -8.5% | [4] -44% | [5] 0.15% | [6] -15.4%

OCCN(CCO)c1ccc(-n2cnc3c(=S)nc[nH]c32)cc1
inactive: [1] -3.1% | [2] -3% | [3] 5.55% | [4] -43.8% | [5] 8.35% | [6] -4.15%

O=C1/C(=C/c2ccc(Cl)cc2)CCC1CCN1CCOCC1 (configuration not stated)
inactive: [1] 46.9% | [2] 40.5% | [3] 51.2% | [4] 60% | [5] 41.2% | [6] 59.2%

CCC(CO)c1ccccc1 (configuration not stated)
inactive: [1] -3.6% | [2] -17.7% | [3] -3.1% | [4] -25.4% | [5] -3.1% | [6] -12.1%

O=C(O)c1cccc(C(=O)c2ccccc2)c1
inactive: [1] 5.55% | [2] 6.15% | [3] 20.4% | [4] 4.4% | [5] -11.7% | [6] 0.7%

COc1ccc(CC(=O)NCCc2ccc(OC)c(OC)c2)cc1Br
inactive: [1] 12.2% | [2] -4.85% | [3] -3.8% | [4] 8.35% | [5] 8.8% | [6] 2.6%

CCC1CN2CCc3c([nH]c4ccccc34)[C@@](C(=O)OC)(c3cc4c(cc3OC)N(C)C3C(O)(C(=O)OC)C(C(=O)OC)C5(CC)C=CCN6CCC43C65)C[C@@H](C2)[C@@H]1C(C)(C)C (some centres not stated)
inactive: [1] -6.3% | [2] -10% | [3] -9% | [4] -13.6% | [5] -36.3% | [6] -72.7%
